# An excerpt weighted towards active compounds, which were near 5.5% of everything screened.
# Chronic BCR inh – qHTS Assay to Find Inhibitors of Chronic Active B-Cell Receptor Signaling | ABC-DLBCL IkBa-CBG/CBR reporter, luminescence ratio, 4 h | Potency, µM (top dose mostly 46.1 µM), for the others: at the top dose activity change, negative = inhibition, actives largely listed as inhibitors | 340,000 tested, 0.05% active | AID 493014, 2011; active = well fitted inhibition curve with a large enough effect in the signal ratio, with a control signal flat, not every such curve was filed as active; inconclusive = small, poorly fitted or top-dose-only effect, or effect the other way, or a change in a side signal; the % refers to the signal ratio;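 note: plate controls were basal doxycycline-induced cells for no effect and cells given 10 µM MG132 for full effect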
#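 Cell line TMD8 (human ABC DLBCL), stably expressing tet-inducible CBG68-IkBa fusion and CBR; IMDM/0.5% FBS; cpd up to 46 uM; dox induction, 4 h, 37C/5% CO2; dual luminescence; green/red ratio; MG132 control.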
# a7 integrin act – qHTS for Activators of Integrin-Mediated Alleviation for Muscular Dystrophy | alpha7betagal myoblasts, beta-gal FDG fluorescence, 48 h | Potency, µM (doses to about 38.3 µM), without a hit: at the top dose activation, most hits filed as activators | 350,000 tested, 0.064% active;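 note: 100% = response of the positive control SU9516; nearly all actives have a fitted effect of over 60% in size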
#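 Alpha7betagal+/- myoblasts (passage 13) were plated 16-24 hr, then exposed to compounds (1:260 dilution of DMSO stock) for 48 hours at 37C. After MPER lysis, β-galactosidase reporter activity was read as FDG fluorescence (ex 480/em 540) after 30 minutes.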
# Mito fusion act – qHTS Assay for Small Molecule Inhibitors of Mitochondrial Division or Activators of Mitochondrial Fusion | 320,000 tested, 0.23% active | Potency, µM (top dose mostly 46.1 µM), without a hit: at the highest dose growth rescue (activation), hits mostly activators | S. cerevisiae fusion-defective mutant growth rescue, CellTiterGlo 48 h | AID 485298, 2010; note: % of control where 0% means no effect; nearly all actives have a fitted effect of over 45% in size
#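 Read-out: ATP-based luminescence (CellTiterGlo, 10 min ambient) reporting growth of fusion-defective ts yeast after 48 hours at 37C on glycerol/ethanol YPEG medium in the presence of compound.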
# uPA generation – qHTS for Inhibitors of Cell Surface uPA Generation; cell surface uPA generation assay, qHTS; Potency, µM (top dose mostly 38.3 µM), for inactives: at the highest dose activity change, negative = inhibition, usual class: inhibitors; 330,000 tested, 0.31% active; AID 540303, 2011; active = well fitted inhibition curve with a large enough effect; inconclusive = small, poorly fitted or top-dose-only effect; inactive = no such curve, though single readings can be large or run the other way; tested in mouse RAW 264.7 cells; note: % is set by controls: 0 for no effect and ±100 for the full control effect; nearly all actives have a fitted effect of over 55% in size
# Gal4-VP16 FLuc – VP16 counterscreen qHTS for inhibitors of ROR gamma transcriptional activity | Drosophila S2 Gal4-VP16 UAS-luciferase, luminescence, 20 h | 310,000 tested, 3.5% active | Potency, µM (titrated, usually from 53.6 µM), for inactives: top-dose activity, negative = inhibition, hits mostly inhibitors;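 note: Gal4-VP16 expression switched on by copper sulfate through the metallothionein promoter; % is set by controls: 0 for no effect and ±100 for the full control effect; nearly all actives have a fitted effect of over 50% in size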
# RORgamma inh – qHTS for inhibitors of ROR gamma transcriptional activity. Nuclear receptor ROR-gamma (Mus musculus), P51450. Drosophila S2 Gal4-RORgamma UAS-luciferase reporter, 20 h. Potency, µM (titrated, usually from 53.6 µM), without a hit: at the top dose activity change, negative = inhibition, most hits filed as inhibitors. 310,000 tested, 5.4% active. AID 2551, 2010; note: % is set by controls: 0 for no effect and ±100 for the full control effect; nearly all actives have a fitted effect of over 60% in size
# Target sequence (P51450 whole entry, looked up, the tested form may be a part): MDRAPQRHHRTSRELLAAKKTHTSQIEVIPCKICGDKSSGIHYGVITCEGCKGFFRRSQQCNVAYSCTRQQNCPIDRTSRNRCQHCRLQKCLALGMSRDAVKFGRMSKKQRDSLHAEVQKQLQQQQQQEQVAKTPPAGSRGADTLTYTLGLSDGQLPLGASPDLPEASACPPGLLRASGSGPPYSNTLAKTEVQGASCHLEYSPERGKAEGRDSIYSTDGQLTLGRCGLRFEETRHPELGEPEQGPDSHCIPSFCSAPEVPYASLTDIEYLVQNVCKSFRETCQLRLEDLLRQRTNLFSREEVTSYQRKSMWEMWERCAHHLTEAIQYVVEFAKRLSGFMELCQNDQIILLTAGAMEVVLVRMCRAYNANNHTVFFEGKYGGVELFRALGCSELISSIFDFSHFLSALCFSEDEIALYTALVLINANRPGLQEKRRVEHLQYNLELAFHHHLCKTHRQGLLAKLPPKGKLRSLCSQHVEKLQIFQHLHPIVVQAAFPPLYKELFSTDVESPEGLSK
#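 Luminescence from a UAS-regulated Photinus luciferase reporter in stably transfected Drosophila Schneider cells is measured; decreased signal marks ROR gamma inhibition. Fusion expression is induced by 700 uM copper sulfate for 20 hr.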
# The depositor's hits bear a star; ? = inconclusive; / = no result given; [ ] = remark or other dose. Unless noted, calls come from the whole dose curve; as a rule, active = well fitted curve in the direction sought with a large enough effect; inconclusive = small, poorly fitted or top-dose-only effect, or another doubt; inactive = no such curve, though single readings can be large; an effect the other way counts as inactive or inconclusive. Potency is the fitted concentration of half-maximal effect.
SMILES,Chronic BCR inh,a7 integrin act,Mito fusion act,uPA generation,Gal4-VP16 FLuc,RORgamma inh
CC(C)(C)OC(=O)CNC(=O)c1[nH]cnc1C(=O)Nc1ccc(Cl)cc1,13%,-42%,1%,-4%,13µM*,4.5µM*
CCOc1ccccc1NC(=S)N1CCCCCC1,1%,-18%,-6%,-5%,?,14µM*
CCCC(=O)NC(=S)Nc1ccc(Cl)cn1,?,23%,1%,1%,6.3µM*,3.5µM*
Cn1c(/C=C/c2ccccc2)nc2ccccc21,?,-6%,-12%,4µM*,7.1µM*,10µM*
C/C(=C\C(=S)Nc1ccccc1)Nc1cccc2ccccc12,-7%,35%,9%,-7%,?,16µM*
N#Cc1ccc(NC(=O)Nc2ccc(Oc3ccc(NC(=O)Nc4ccc(C#N)cc4)cc3)cc2)cc1,?,-15%,2%,-8%,13µM*,?
COc1ccccc1CSc1nc2c(c(=O)n(C)c(=O)n2C)n1C,3%,36%,14%,7%,5%,1%
CCOC(=O)/C(=C\c1ccc(OC)c(OC)c1)C(=O)c1cccnc1,?,4%,-1%,0%,-2%,-18%
COc1ccc(NS(=O)(=O)c2cccc(C(=O)N/N=C/c3cccs3)c2)cc1,-11%,?,0%,-9%,-18%,-11%
C/C=C(\CS(=O)(=O)c1ccccc1)S(=O)(=O)c1ccccc1,?,-19%,-6%,-10%,6.3µM*,3.5µM*
C/C(=N\NC(=S)NC(C)C)c1ccc(-n2ccnc2)cc1,-2%,-12%,3%,-6%,6.3µM*,5.6µM*
Cc1ccc(NC(=O)Cn2nnc(C(=O)NCCc3ccccc3)c2N)c(C)c1,1%,15%,4%,-3%,-9%,-21%
CCCCNCc1nc2ccccc2c(=O)[nH]1,-2%,34%,0%,4%,?,10µM*
COc1ccccc1C(=O)O/N=C(\N)c1ccccn1,?,15%,-2%,-13%,?,3.2µM*
COc1ccc(/C=C/C(=O)c2ccc3c(c2)OCO3)c(OC)c1,?,-4%,12%,?,-6%,-14%
Cc1cccc(N(Cc2ccccc2)C(=O)c2ccc(CS(C)(=O)=O)cc2)c1,-2%,-10%,3%,4%,1%,21%
CCCCCC(O)CCc1n[nH]c(=S)n1-c1ccccc1 (stereo unspecified),3%,-1%,-1%,3%,2%,6.3µM*
c1ccc(CNc2oc(-c3ccccc3)nc2-c2cccc3ccccc23)cc1,/,/,/,/,-9%,3%
Cc1onc(-c2c(F)cccc2Cl)c1C(=O)NC1CC1,4%,10%,-2%,7%,-3%,16%
CCn1c(Cc2cccc3ccccc23)nnc1SCC(=O)Nc1nccs1,?,-20%,-2%,-4%,?,14µM*
CCc1ccc(OCC(=O)N/N=C(\C)c2ccc(-n3ccnc3)cc2)cc1,0%,-4%,6%,-7%,-14%,?
Cc1cccc([C@H]2[C@@H]3C=CCC[C@@]3(C)C(=O)N2Cc2ccccc2)c1,/,/,/,/,21%,43%
CN(C)c1ccc(/C=C/c2ccc3ccccc3n2)cc1,?,1%,-43%,2µM*,2.8µM*,4µM*
CCN(CC)CC(=O)Nc1ccc(/C(C)=N/NC2=NCCN2)cc1,?,-25%,-4%,-3%,5%,-7%
CN(C)/C=C1/C=C(C=O)OC1=O,2%,0%,-2%,-2%,-10%,5%
SMILES,Chronic BCR inh,a7 integrin act,Mito fusion act,uPA generation,Gal4-VP16 FLuc,RORgamma inh
CCOC(=O)N1N=C(c2ccc(OC)cc2)CC1(O)C(F)(F)F (stereo unspecified),10%,16%,0%,?,?,?
O=C(O)CC1(CC(=O)NCc2csc(-c3cccs3)n2)CCCCC1,-3%,-16%,-7%,15%,-13%,2%
COc1ccc(/C=C/C(=O)NC(=S)N2CCN(c3ccccc3OC)CC2)cc1,2%,-10%,0%,4%,-1%,2%
CN(C)c1ccc(-c2cc(Nc3ccc(F)cc3)ncn2)cc1,/,/,/,/,?,5%
Cc1ccc(C(=O)NC(=S)Nc2ccc(CN3CCOCC3)cc2)cc1,-7%,-27%,-11%,6%,?,14µM*
CC(=O)NC(c1ccco1)c1cc(Cl)c2ccc(N3CCCCC3)nc2c1O (stereo unspecified),-5%,/,12%,/,/,/
C=C[C@H](N)CCC(=O)O,/,/,/,/,5%,5%
S=C(NCCc1ccccn1)Nc1ccc(Cl)cc1Cl,8%,-26%,-5%,-3%,?,5µM*
CN1/C(=C\C=N\NC(=O)c2ccccc2Br)C(C)(C)c2ccccc21,?,-39%,6%,2%,1.3µM*,0.79µM*
CC(C)C(=O)NC(=S)Nc1ccc(S(=O)(=O)N(C)Cc2ccccc2)cc1,/,-43%,-5%,-9%,?,14µM*
CC(=O)c1ccc(NC(=S)N2CCCC2)cc1,-1%,22%,1%,-3%,7%,44%
c1ccc(-c2nc(N3CCCCCC3)nc(-n3ccnc3)n2)cc1,6%,17%,-5%,2%,0%,?
COc1ccc2nc(NC(=O)c3ccco3)sc2c1,?,-5%,19%,?,10µM*,10µM*
O=c1c2oc3ccccc3c2[nH]c(=S)n1-c1ccccc1,?,-4%,9%,0%,5µM*,?
Cc1cccc(-n2c(=S)[nH]c3c(oc4ccccc43)c2=O)c1,0%,-2%,30%,-2%,4.5µM*,2.8µM*
CCOC(=O)c1cc(-c2ccccc2)n(CC(=O)Nc2cc(Cl)c(OC)cc2OC)c1C,6%,/,/,/,/,/
O=c1oc2ccccc2c(Nc2cccc3cccnc23)c1[N+](=O)[O-],-10%,-27%,2%,-6%,-20%[10 µM],11µM*
COc1ccc(S(=O)(=O)CCc2nnc(NC(=O)c3ccc(F)cc3)s2)cc1,13%,-20%,3%,-2%,-2%,-14%
Cc1nc2ccccn2c1C(=O)/C=C/c1ccc(F)cc1,7%,-50%,-1%,-13%,?,8.9µM*
O=C1c2cccc3c([N+](=O)[O-])ccc(c23)C(=O)N1Cc1cccnc1,?,-106%,1%,/,?,4.5µM*

# Source: PubChem
